This passage reports outcome and Potency results from PubChem BioAssay (NCATS).

Values without a mark were called inactive. Results filed as inconclusive are left out. Where a call stands in place of a potency, no number is given. Active and inactive are the calls of the source. Calls come from the whole dose curve; as a rule, active = well fitted curve in the direction sought with a large enough effect; inconclusive = small, poorly fitted or top-dose-only effect, or another doubt; inactive = no such curve, though single readings can be large; an effect the other way counts as inactive or inconclusive.

Experiment [1] is described as follows: qHTS for inhibitors of adenylyl cyclases using a fission yeast platform: a pilot screen against the NCATS LOPAC library (AID 1347410). The method, boiled down: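 Read-out: fbp1-GFP fluorescence by laser scanning cytometry (488 nm laser), a gain of signal when AC/cAMP-PKA signalling is inhibited. Strain CHP2027 expressing AC9, GNAS and PDE4D2; compounds at up to 57 µM; 18 h, 30C.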

Experiment [2] deals with Single-stranded DNA cytosine deaminase (Homo sapiens) (UniProt Q9GZX7). Put plainly: Validation qHTS assay for inhibitors of Activation Induced Cytidine Deaminase (AID): AID signal (AID 1347429). The method, boiled down: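 AID+UDG coupled FRET deamination; cpds up to 114 uM final; DJC20/DJC23 substrate, 4 hr RT; NaOH stop, 30 min RT; read Ex 540/Em 590.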
A general note: Quantitative high-throughput screening tests each substance at several concentrations.

Experiment [3] can be described thus: Primary qHTS for inhibitors of La Crosse Virus (LACV) - induced cell death in SH-SY5Y cells (AID 1508616).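 Note: top concentration of the series differs between compounds; higher means more rescue of cells from virus-induced death.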 The method, boiled down:
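Cytopathicity rescue screen: compounds pinned onto SH-SY5Y cells, which are then infected with LACV (MOI 0.01) and held 6 days at 37C. Percent activity is scaled between infected DMSO control and uninfected DMSO control.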

The target of experiment [4] is Calcium and integrin-binding protein 1 (Homo sapiens) (UniProt Q99828). Put plainly: Primary qHTS for Identification of Calcium Integrin Binding Protein 1 (CIB1) Competitor (AID 1508620). Note: potency is the fitted concentration of half-maximal effect. The method in brief: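 Fluorescence polarization competition: GST-tagged CIB1 (1 uM final) preincubated with compound 15 min at room temperature, then FITC-labelled alphaIIb peptide (100 nM final) added. After 15 min at room temperature, polarization read at Ex 480/Em 540.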

A short description of experiment [5]: Counterscreen qHTS for small molecule stabilizers of the endoplasmic reticulum resident proteome: GLuc-NoTag assay (AID 1508627).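 Note: SH-SY5Y cells given compound then 100 nM thapsigargin to empty ER calcium; series mostly up to about 76 µM.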 The method in brief: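 Counterscreen line: SH-SY5Y-GLuc-NoTag. Seed, 5 h; compound, 19 h; thapsigargin 100 nM, 4 h; 37C/5% CO2. Readout: secreted GLuc luminescence, coelenterazine 0.07x final, no lysis.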
The nature of experiment [6]: qHTS to identify inhibitors of the type 1 interferon - major histocompatibility complex class I in skeletal muscle: primary screen against the NCATS Mechanism Interrogation Plate v5.0 (MIPE) Libary (AID 1347411). Note: nearly all actives have a fitted effect of over 65% in size. The method, boiled down:
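HLA-B HiBit myoblasts, dexamethasone-free medium + 4 ng/ml IFN-b, 24 h compound, 11-pt 1:3 from 46 uM final. Readout: Nano-Glo HiBiT lytic luminescence after 10 min lysis, RT.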

Experiment [7] deals with Protein phosphatase 1D (Homo sapiens) (UniProt O15297). Put plainly: RapidFire Mass Spectrometry qHTS Assay for Modulators of WT P53-Induced Phosphatase 1 (WIP1) (AID 1347424). Note: series mostly up to about 63 µM. The method, boiled down:
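RapidFire MS readout of dephosphorylated VEPPL-S-QETFS product, with 1 uM isotope-labelled peptide standard. Reaction: 10 nM WIP1, 2 uM phosphopeptide substrate, 5 min, room temperature, after 1 h compound preincubation; stopped with 0.5% formic acid.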

For experiment [8] the target is unchanged. Put plainly: Rhodamine-PBP qHTS Assay for Modulators of WT P53-Induced Phosphatase 1 (WIP1) (AID 1347425). The method in brief: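 Read-out: Rhodamine-PBP fluorescence (ex 525/em 598 nm) for released Pi, read each minute for 11 min after adding 10 uM VEPPL-pS-QETFS; signal taken as f1 minus pre-substrate f0. Enzyme 5 nM WIP1 with 1 hr room-temperature compound preincubation.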

The target of experiment [9] is Calcium and integrin-binding protein 1 (Homo sapiens) (UniProt Q99828). Put plainly: Confirmatory qHTS for Identification of Calcium Integrin Binding Protein 1 (CIB1) Competitor (AID 1508617). Note: potency is the fitted concentration of half-maximal effect; nearly all actives have a fitted effect of over 65% in size. The source says:
Assay Provider: Ulhas P. Naik, PhD
Sidney Kimmel Medical College
Thomas Jefferson University, Philadelphia, PA
Primary function of platelets is to maintain hemostasis. At the site of vascular injury, platelets adhere to adhesive proteins such as collagen and von Willebrand factor. Adherent platelets are activated and generate soluble platelet agonists such as thrombin, ADP and thromboxane A2. Following exposure of circulating platelets to these agonists, results in platelet shape change, granule secretion and activation of platelet integrin alphaIIb-beta3. Ligand binding to activated integrin alphaIIb-beta3 triggers outside-in signaling, leading to platelet aggregation, stabilization of platelet plug, and clot retraction. Upon atherosclerotic plaque rupture also causes platelet plug formation, which underlies a number of cardiovascular diseases such as myocardial infraction and stroke. A number of anti-platelet drugs such as aspirin, clopidogrel, prasugrel, vorapaxar, and eptifibatide are currently available to prevent the thrombotic complications. However, these anti-platelet agents have several limitations including inherent variability in individual responses, developing resistance, and serious bleeding side effects. For these reasons they are not suitable for long-term protection. Based on the experiences with current anti-platelet drugs, it appears that the most useful therapeutic approach is to intersect the secondary responses such as integrin outside-in signaling or recruitment of platelets by TxA2 and secreted ADP. Compounds, which can largely preserve the primary hemostatic function of platelets but inhibit secondary response will be most desired therapeutic agents for treatment of cardiovascular disease.
CIB1 is a calcium integrin binding protein, which specifically interact with the alphaIIb subunit of integrin alphaIIb-beta3. Binding of CIB1 to alphaIIb regulates the outside-in signaling in platelets, which is needed for thrombus stabilization and thrombus growth. […] Therefore, we propose that discovery of a small molecule that can prevent the association of CIB1 and alphaIIb-beta3 will be a potential anti-platelet agent that can block the thrombus formation without undue effect on hemostasis.
To develop fluorescence polarization (FP) assay using fluorescently labeled alphaIIb peptide and CIB1 protein. Using FP assay characterize the binding affinity, competitive inhibition, and acceptable Z factor (0.5 to1) in order to perform the HTS to identify small molecule compound that can prevent CIB1 binding to platelet integrin alphaIIb-beta3. Active compounds were re-acquired and validated using confirmatory and counterscreens.
[1] Naik MU, Nigam A, Manrai P, et al. CIB1 deficiency results in impaired thrombosis: the potential role of CIB1 in outside-in signaling through integrin alpha IIb beta 3. J Thromb Haemost. 2009;7(11):1906-1914. doi:10.1111/j.1538-7836.2009.03581.
SEQUENCE No. (1, 2, 3, etc.); […] (e.g., Cells, Incubation, Reagent, etc.); VALUE and DESCRIPTION.
1; Reagent; 3 uL; Protein or buffer (4/3x)
2; Compound; 46 nL; Control inhibitor / compound library
3; Time; 15 min; Room temperature incubation
4; Reagent; 1 uL; Fluorescent labeled peptide (4x)
5; Time; 1000 rpm; Centrifuge
6; Time; 15 min; Room temperature incubation
7; Detection; Ex 480/ Em 540; ViewLux Fluorescence Read
NOTES (numbers refer to sequence above)
1; Protein Mixture: C1B1-GST (final concentrations of 1 uM). Buffer composition: 5 mM HEPES pH 7.4, 125 mM NaCl, 5 mM CaCl2, 0.01% Tween20.
2; Control Inhibitor: unlabeled peptide (final concentration range 17.4 nM to 572 uM). Compound Library final concentration range 18.3 nM to 114 uM.
3; Room temperature incubation.
4; Fluorescent Labeled Peptide: FITC-alphaIIb (final concentration of 100 nM). Sequence of alphaIIb peptide: Acetyl-[…]-FITC (purity is 95.83%).
6; Room temperature incubation.
[…]

Protein phosphatase 1D (Homo sapiens), sequence (O15297 whole entry, looked up): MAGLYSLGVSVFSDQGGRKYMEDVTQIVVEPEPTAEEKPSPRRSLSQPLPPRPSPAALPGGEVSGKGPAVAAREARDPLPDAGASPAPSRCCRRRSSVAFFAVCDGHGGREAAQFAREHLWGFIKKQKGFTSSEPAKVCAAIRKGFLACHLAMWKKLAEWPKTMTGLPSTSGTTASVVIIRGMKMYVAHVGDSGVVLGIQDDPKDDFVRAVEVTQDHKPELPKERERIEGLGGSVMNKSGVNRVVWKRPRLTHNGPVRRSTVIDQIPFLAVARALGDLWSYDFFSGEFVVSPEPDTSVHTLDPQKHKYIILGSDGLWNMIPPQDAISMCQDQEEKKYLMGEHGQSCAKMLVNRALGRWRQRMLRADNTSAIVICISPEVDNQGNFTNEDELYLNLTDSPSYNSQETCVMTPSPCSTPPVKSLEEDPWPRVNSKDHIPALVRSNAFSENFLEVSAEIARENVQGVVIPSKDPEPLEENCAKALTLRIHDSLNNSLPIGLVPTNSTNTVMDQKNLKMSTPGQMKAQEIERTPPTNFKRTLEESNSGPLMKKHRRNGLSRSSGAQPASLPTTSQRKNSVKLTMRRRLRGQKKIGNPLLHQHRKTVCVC
Calcium and integrin-binding protein 1 (Homo sapiens), sequence (Q99828 whole entry, looked up): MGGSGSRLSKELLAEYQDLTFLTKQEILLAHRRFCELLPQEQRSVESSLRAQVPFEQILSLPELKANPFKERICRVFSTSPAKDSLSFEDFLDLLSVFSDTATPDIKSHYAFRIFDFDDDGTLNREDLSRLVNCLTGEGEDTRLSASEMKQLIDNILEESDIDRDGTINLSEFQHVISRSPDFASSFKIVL
Single-stranded DNA cytosine deaminase (Homo sapiens), sequence (Q9GZX7 whole entry, looked up): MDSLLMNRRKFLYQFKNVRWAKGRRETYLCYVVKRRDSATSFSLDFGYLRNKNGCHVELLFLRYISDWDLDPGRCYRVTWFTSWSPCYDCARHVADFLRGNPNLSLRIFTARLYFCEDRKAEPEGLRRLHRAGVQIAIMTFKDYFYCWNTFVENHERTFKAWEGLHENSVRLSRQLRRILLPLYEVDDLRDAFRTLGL

Turning to `O=C1NC(c2cccc([N+](=O)[O-])c2)=CCN1c1ccccc1O`, the call in [1], in experiment [2] and in [3] was inactive. Further, the Potency result in experiment [4] and in experiment [5] was “inactive” each time.
With `CC1(C)O[C@@H]2C[C@H]3[C@@H]4C[C@H](F)C5=CC(=O)C=C[C@]5(C)[C@@]4(F)[C@@H](O)C[C@]3(C)[C@]2(C(=O)CO)O1`, the Potency entry in experiment [6], in experiment [7] and in [4] was “inactive” throughout. Besides, the call in experiment [8] and in experiment [3] was inactive.
Take `CN1CCCN=C1/C=C/c1cccs1`: the Potency entry in experiment [6], in [7] and in experiment [4] was “inactive” each time. Besides, the compound was classed as inactive in experiment [8] and in experiment [3].
As for `CCCc1ccc(OCC(=O)N2CCN(C(=O)COc3ccc(CCC)cc3OC)CC2)c(OC)c1`, the Potency entry in [7] and in experiment [4] was “inactive” each time. Besides, the result in [8] and in experiment [3] was inactive.
For `Cc1ccc(C(C)OC(=O)C2(C)CCC(C(=O)O)C2(C)C)cc1` (stereo not drawn), the Potency result in [7] and in experiment [4] was “inactive” in each case. The call in experiment [8] and in [3] was inactive.
For `C[C@]12CCC(=O)C=C1CC[C@@H]1[C@@H]2[C@@H](O)C[C@@]2(C)[C@H]1CC[C@]2(O)C(=O)COC(=O)CCC(=O)O`, the Potency result in [7] and in experiment [4] was “inactive” in each case. Further, the compound was called inactive in [8] and in [3].
As for `NCC(=O)O`, the Potency result in experiment [7] is “inactive”. Further, the compound was classed as inactive in [8] and in experiment [3].
With `COc1c(N2C[C@@H]3CCCN[C@@H]3C2)c(F)cc2c(=O)c(C(=O)O)cn(C3CC3)c12`, the Potency result in [7] and in experiment [4] was “inactive” in each case. For the same compound, the compound was classed as inactive in experiment [8] and in experiment [3].
As for `C/C=C(/C(=C/C)c1ccc(OC(C)=O)cc1)c1ccc(OC(C)=O)cc1`, the Potency result in experiment [7] and in experiment [4] was “inactive” in each case. Also, the compound was classed as inactive in [8] and in experiment [3].
`CN1CC[C@H](c2c(O)cc(O)c3c(=O)cc(-c4ccccc4Cl)oc23)[C@H](O)C1`: the Potency entry in experiment [7] was “inactive”. The compound was called inactive in experiment [8] and in [3].
As to `CC(C)(C)C(O)/C=C/c1ccc2c(c1)OCO2` (stereo not drawn), the Potency result in experiment [7] is “inactive”. Moreover, the outcome in [8] and in experiment [3] was inactive.
As for `O=C(O)CCCC[C@@H]1SC[C@@H]2NC(=O)N[C@@H]21`, the Potency result in experiment [7] and in [4] was “inactive” throughout. Further, the compound was called inactive in experiment [8] and in experiment [3].
Take `CC(C)NCCCC1(C(N)=O)c2ccccc2-c2ccccc21`: the Potency result in experiment [7] was “inactive”. For the same compound, the outcome in experiment [8] and in experiment [3] was inactive.
Take `CCCc1c2oc(C(=O)O)cc(=O)c2cc2c(=O)cc(C(=O)O)n(CC)c12`: the Potency entry in [7] and in [4] was “inactive” in each case. Also, the result in experiment [8] and in experiment [3] was inactive.
In the case of `CCOC(=O)C(O)c1ccccc1` (stereo not drawn), the Potency result in experiment [7] and in experiment [4] was “inactive” in each case. Moreover, the compound was called inactive in [8] and in experiment [3].
On to `COC(=O)c1cc(Cl)ccc1OC`, for which the Potency entry in experiment [7] and in [4] was “inactive” each time. For the same compound, the outcome in [8] and in experiment [3] was inactive.
Turning to `Nc1cc(C(F)(F)F)ccc1S`, the Potency entry in experiment [7] was “inactive”. Besides, the result in [8] and in experiment [3] was inactive. Moreover, the Potency was 22.4 µM (active) in experiment [9] and 28.2 µM (active) in experiment [4].
